# Test results: ChEMBL document CHEMBL3988442, “University of Dundee, Small-Polar-MMV Screening Library” (2021)
# Out of some 69,000 compounds screened, about 950 (1.4%) showed an effect of 50% or more. Only a selection was taken, and strong results are over-represented in it overall.
# Test system: Mycobacterium tuberculosis
# Test: Cornell M. t heat shock assay; also: in the data most compounds retested in dose-response had high values
# Assay type: functional, organism-based
# Set-up: dose or concentration left out as unconfirmed
row,SMILES,Percent Effect [%]
1,Cc1cnccc1CN1CC[C@@](C)(O)[C@H](Oc2cccc(F)c2)C1,-11.46
2,COc1nc2cc(C)ccc2cc1CN(C)Cc1n[nH]c2c1CCCC2,2.274
3,Cc1cnn(CC(C)NCc2csc(-c3cccs3)n2)c1 (stereo unspecified),37.01
4,CCN1CCN(C(=O)Cn2nc(C(F)(F)F)c(Br)c2C2CC2)CC1,-4.049
5,O=C(O)C(F)(F)F.O=C(c1ccco1)N1CCO[C@@H]2CN(Cc3nccs3)CC[C@@H]2C1,4.898
6,O=C(c1nn(-c2ccccc2F)cc1O)N1CCCC1,42.43
7,Cc1nc(CO[C@@H]2CN(Cc3ccccn3)[C@@H]3COC[C@@H]32)cs1,-33.39
8,O=C(CN1CCOC(CNc2cccnn2)C1)N1CCCCC1 (stereo unspecified),57.16
9,Clc1ccc2cccnc2c1CN1CCCC1Cn1cncn1 (stereo unspecified),52.22
10,Cc1ccc(N2CC[C@H]3C[C@@H](C(=O)N4CCOCC4)O[C@H]3C2)nn1.O=C(O)C(F)(F)F,9.789
11,CCOCc1cnc2n1CCN(C(=O)c1cn(C)c3ccccc13)C2C (stereo unspecified),8.997
12,COCc1nnc(C(=O)N(C)Cc2ccc(OC)cc2)o1,51.18
13,O=C(O)C(F)(F)F.O=C(c1ccno1)N1CCO[C@@H]2CC(COCc3ccccn3)C[C@H]21 (stereo partly specified),1.135
14,Cc1nc(-c2ccc(Cl)cc2)n(CC(=O)NC(C)C)c(=O)c1CCO,47.89
15,CC(=O)N1CCC(c2nc3ccc(NC4CCC4)cn3n2)CC1.O=C(O)C(F)(F)F,21.7
16,CC1CN(C)CCN1C(=O)c1cnc2c(cnn2C2CCCC2)c1 (stereo unspecified),-19.82
17,COCC(C)(CCO)NC(=O)Nc1cccc(Br)c1C (stereo unspecified),16.48
18,NC[C@H]1CC[C@H](C(NC(=O)c2ccccn2)c2ccccn2)CC1 (stereo partly specified),11.19
19,CC(C)N1CCCCC1c1nc(N(C)C)ncc1I.Cl (stereo unspecified),-21.57
20,O=C(NC[C@]12COC[C@H]1CN(Cc1cccnc1)C2)C1CCC1.O=C(O)C(F)(F)F.O=C(O)C(F)(F)F,24.22
21,CC(=O)c1cc(CN2C[C@H]3CC[C@@H]2CN(S(C)(=O)=O)C3)cs1,74.41

row,SMILES,Percent Effect [%]
1,COCC(=O)N1CCCn2c(CN3CCOCC3)nnc2C1.O=C(O)C(F)(F)F,-20.35
2,O=C(O)C(F)(F)F.O=C1CC(c2cccnc2)C2(CCN(S(=O)(=O)C3CC3)CC2)N1 (stereo unspecified),-6.88
3,O=C(NCC1CC1)C12CC(CN1Cc1nccs1)C2,54.2
4,Cc1cc(NCCCNS(C)(=O)=O)nc2ccccc12,-11.41
5,Cc1cc(N(C)Cc2ccsc2)n2nc(C)c(C)c2n1,86.91
6,COC[C@@H]1CCC[C@]12CN(Cc1ccco1)CCO2.O=C(O)C(F)(F)F,-13.34
7,Cc1nnc(SCc2ccccn2)s1,4.26
8,O=C(O)C(F)(F)F.O=C1COC2(CCN(C(=O)C3CC=CC3)CC2)CN1Cc1cccnc1,-29.72
9,Cc1cccc(CN2C[C@@H]3OCCN(CC(=O)N(C)C)[C@@H]3C2)c1.O=C(O)C(F)(F)F,42.49
10,OC(CN1CCN(CC2CCCCC2)CC1)c1ccccc1 (stereo unspecified),50.33
11,CN1CCN(C(=O)c2ncn3c2CN(C)S(=O)(=O)c2ccccc2-3)CC1.O=C(O)C(F)(F)F,-21.31
12,CC(C)Nc1cccc(CC2CCN(C)C2)n1.O=CO (stereo unspecified),4.45
13,COc1ccc(-c2cnc(N)nc2C2CCCNC2)cc1.Cl (stereo unspecified),9.716
14,Cc1nc(Nc2ncc(C)s2)cc(C2CCCN2S(C)(=O)=O)n1 (stereo unspecified),-9.231
15,Oc1cc(C2CCCN(Cc3cccs3)C2)nc(-c2ccccn2)n1 (stereo unspecified),99.87
16,O=S(=O)(NCCNc1ccc(-n2cccc2)nn1)c1ccccc1,100.9
17,Cc1c(C(=O)NC2=NCCS2)cnn1-c1ccc(Cl)cc1,22.26
18,Cc1cccn2cc(CN3CCCC(c4ccn[nH]4)C3)nc12 (stereo unspecified),23.59
19,Cn1cc(C2CCCN2CCCn2c(=O)oc3ccccc32)cn1 (stereo unspecified),-2.71
20,COCCN1CC[C@@H]2OC(COCC(=O)N3CCCC3)CC[C@@H]21.O=C(O)C(F)(F)F (stereo partly specified),-19.46
21,Cc1ncccc1-c1cc2cccnc2n1CCCNC(=O)C(C)(C)C.Cl,11.8

row,SMILES,Percent Effect [%]
1,c1cncc(-c2nc3c(c(NCC4(c5ccncc5)CC4)n2)CCC3)c1,-38.69
2,CN(C)[C@@H]1CCN(C(=O)c2ccccn2)[C@H]1Cc1ccncc1,0.1149
3,Cc1cc(NCc2ccc(O)cc2)n2nc(C)cc2n1,21.53
4,COc1c(C2CCCN2CC(=O)Nc2nccs2)c(C)nn1C (stereo unspecified),8.304
5,CN(C)C(=O)Cn1c(C2CC2)c(CN2CCC(O)CC2)c2cccnc21.Cl,-13.49
6,CCN(CC)Cc1cn2c(n1)CN(C(=O)c1cc(C)on1)CC2.O=C(O)C(F)(F)F,-2.302
7,Cc1cccc2nc(CN3CCCC3Cn3cccn3)cn12 (stereo unspecified),71.56
8,Cc1ccc(N2N=C(C(=O)O)S(=O)(=O)c3cccnc32)cc1,-6.267
9,Cc1ccc(CN(C)C(=O)c2n[nH]c(N)c2-c2ccccc2)o1,-6.81
10,N#Cc1ccc(C(=O)N2CC[C@H]3[C@@H]2CCC(=O)N3c2cccnc2)cc1.O=C(O)C(F)(F)F,0.7242
11,CNC(=O)[C@@H]1[C@@H](OC(=O)Nc2ccccc2)C(=O)N(C)C12CCNCC2,60.88
12,Clc1ccc2cccnc2c1CN1CCCC(Cn2cncn2)C1 (stereo unspecified),18.36
13,CN(C)c1ccc(CN(CCCn2ccnc2)Cc2c[nH]cn2)cc1.O=C(O)CC(O)(CC(=O)O)C(=O)O,16.53
14,Cc1cccc(Nc2cc(C)nc(C3CCCCN3CC(N)=O)n2)n1 (stereo unspecified),-15.32
15,COCCN1CCC2(CC1)CN(C(=O)c1ccco1)CCO2.O=C(O)C(F)(F)F,-23.42
16,CC(=O)N1CCCC1c1nnn2cc(-c3ccncc3)ccc12.O=C(O)C(F)(F)F (stereo unspecified),8.291
17,CN(C)c1nc2c(c(N3CCc4ccccc4C3)n1)CCNC2,101.7
18,CCn1ccc(NC(=O)CN2C(=O)CC(C)(C)c3ccccc32)n1,2.312
19,O=C(O)C(F)(F)F.O=C1CC[C@H]2[C@@H](CCN2Cc2ccco2)N1,9.652
